The text below walks through data of PubChem BioAssay (EPA / NIEHS).

Broadly, the AC50 is the midpoint of the concentration-response curve, whichever way the signal moves.

Inconclusive results are not listed. Active and inactive are the calls of the source. Rule for the calls, unless noted: active = hit-call score of the fitted dose curve at least 0.9, where 1 is the maximum; inconclusive = response in the unintended direction; inactive = score below 0.9.

Test [1] in a line: ATG_TCF_b_cat_CIS: Attagene CIS-FACTORIAL HepG2 Assay for human T-Cell-Factor with beta-catenin (TCF/b-cat) (AID 2282965; active = hit-call score of the fitted dose curve at least 0.9, where 1 is the maximum; inactive = score below 0.9). The following applies: HepG2 TCF/beta-catenin cis-reporter transcription, actives raise or lower the signal. In short, it runs like this:
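Cells of the HepG2 line carry transiently transfected reporter units whose promoters respond to endogenous factors. Twenty-four hours post-dosing, reporter mRNA induction is measured by fluorescent RT-PCR and capillary electrophoresis, with DMSO as baseline.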

Test [2] can be described thus: ATG_TAL_CIS: Attagene CIS-FACTORIAL HepG2 Assay for human TAL Basal Promoter (AID 2282966; active = hit-call score of the fitted dose curve at least 0.9, where 1 is the maximum; inactive = score below 0.9;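 note: background control endpoint measuring basal TAL promoter reporter mRNA not a specific factor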). The following applies: HepG2 Attagene cis-factorial TAL promoter reporter; actives raise or lower the signal. In short, it runs like this:
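Basal-promoter background-control endpoint from a multiplexed HepG2 reporter panel. Cells were exposed 24 h, then reporter mRNA was read by RT-PCR/CE fluorescence and fitted in both directions relative to DMSO.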

Test [3] in a line: ATG_TGFb_CIS: Attagene CIS-FACTORIAL HepG2 Assay for human Transforming Growth Factor (TGF) (AID 2282967; active = hit-call score of the fitted dose curve at least 0.9, where 1 is the maximum; inactive = score below 0.9). The conditions noted are these: HepG2 Attagene CIS TGFb reporter, mRNA transcription; actives raise or lower the signal. In short, it runs like this:
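Transcript-level reporter readout: HepG2 transfectants, 24 h exposure, RNA to cDNA, reporter-specific PCR, fluorescent primer extension, capillary sizing against ROX standards. Gain- or loss-of-signal relative to DMSO.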

Test [4] in a line: ATG_VDRE_CIS: Attagene CIS-FACTORIAL HepG2 Assay for human Vitamin D Receptor Element (VDRE) (AID 2282968; active = hit-call score of the fitted dose curve at least 0.9, where 1 is the maximum; inactive = score below 0.9). The conditions noted are these: HepG2 VDRE cis-reporter transcription, actives raise or lower the signal. The essentials:
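Compounds were applied for 24 h to HepG2 cells transfected with promoter-regulated reporter units. Total RNA was reverse-transcribed, and reporter amplicons were fluorescently labelled and sized by capillary electrophoresis.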

For test [5], the target named is Nuclear receptor subfamily 1 group I member 3 (Homo sapiens) (UniProt Q14994). In words: ATG_CAR_TRANS: Attagene TRANS-FACTORIAL HepG2 Assay for human Constitutive Androstane Receptor (CAR) (AID 2282969).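 Note: activators raise reporter mRNA above DMSO so AC50 marks induction.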 The following applies: HepG2 Attagene TRANS-FACTORIAL CAR reporter. The essentials: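 Transiently transfected HepG2, multiplex TRANS reporters (CAR-Gal4 chimera driving GAL4-UAS reporter). 24 h dosing. Readout: reporter transcript by RT-PCR + capillary electrophoresis, fluorescence intensity; positive direction vs DMSO.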

The target in test [6] is Estrogen receptor (Homo sapiens) (UniProt P03372). Description: ATG_ERa_TRANS: Attagene TRANS-FACTORIAL HepG2 Assay for human Estrogen Receptor alpha (ERa) (AID 2282970). The following applies: HepG2 Attagene TRANS ERa GAL4 reporter, mRNA. The essentials: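 Gal4-fusion ERa transactivation, measured as reporter transcript level in transiently transfected HepG2 cells. Exposure 24 h; RT-PCR plus capillary electrophoresis with fluorescence detection.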

Test [7] deals with X-box-binding protein 1 (Homo sapiens) (UniProt P17861). In words: ATG_Xbp1_CIS: Attagene CIS-FACTORIAL HepG2 Assay for human X-box Binding Protein 1 (XBP1) (AID 2282972; active = hit-call score of the fitted dose curve at least 0.9, where 1 is the maximum; inactive = score below 0.9). The following applies: HepG2 XBP1 cis-element reporter, Attagene multiplex; actives raise or lower the signal. The essentials:
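Changes in reporter transcript abundance, read by RT-PCR and capillary electrophoresis, reflect endogenous transcription factor activity. Transfected HepG2 cells received compound for 24 hours; DMSO defined baseline for bidirectional analysis.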

A short description of test [8]: ATG_M_19_TRANS: Attagene TRANS-FACTORIAL HepG2 Assay for M19 Transcription Factor (Internal Marker) (AID 2282974). The conditions noted are these: HepG2 Attagene TRANS-FACTORIAL M19 internal marker reporter. The essentials:
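Cells: human HepG2, transiently transfected with multiplexed reporter transcription units. Exposure: 24 h. Detection: RT-PCR of reporter mRNA with capillary electrophoresis. Analysis: gain-of-signal vs DMSO.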

Test [9] in a line: ATG_GAL4_TRANS: Attagene TRANS-FACTORIAL HepG2 Assay for GAL4 (Internal Marker) (AID 2282976). The conditions noted are these: HepG2 Attagene TRANS GAL4 internal marker reporter. The essentials: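 Background-control readout: GAL4-UAS reporter transcript in transiently transfected HepG2 cells after 24 h compound exposure. Measured by RT-PCR, 6-FAM primer extension, HpaI digest and capillary electrophoresis; gain-of-signal fit versus DMSO.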

Test [10] has as its target Bile acid receptor (Homo sapiens) (UniProt Q96RI1). In words: ATG_FXR_TRANS: Attagene TRANS-FACTORIAL HepG2 Assay for Farnesoid X Receptor (FXR) (AID 2282979).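 Note: hits raise reporter mRNA above DMSO so AC50 marks FXR activation.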 The following applies: HepG2 Attagene TRANS FXR-GAL4 reporter transcription. The essentials: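 HepG2 cells were transiently transfected with GAL4-UAS reporters driven by chimeric NR-Gal4 proteins and dosed for 24 h. Reporter mRNA was quantified by RT-PCR, fluorescent labelling, HpaI digestion and capillary electrophoresis, with gain of signal scored versus DMSO.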

For test [11], the target named is Hepatocyte nuclear factor 4-alpha (Homo sapiens) (UniProt P41235). Description: ATG_HNF4a_TRANS: Attagene TRANS-FACTORIAL HepG2 Assay for human Hepatocyte Nuclear Factor 4 alpha (HNF4a) (AID 2282982). The conditions noted are these: HepG2 HNF4a transactivation reporter, mRNA readout. In short, it runs like this:
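Endpoint reflects transcriptional activation of a GAL4-UAS reporter by an HNF4a-GAL4 chimera in transfected HepG2 cells, 24 h post-dosing. Fluorescence from RT-PCR products separated by capillary electrophoresis; DMSO baseline.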

Test [12] deals with Steroid hormone receptor ERR1 (Homo sapiens) (UniProt P11474). Description: ATG_ERRa_TRANS: Attagene TRANS-FACTORIAL HepG2 Assay for human Estrogen-Related Receptor alpha (ERRa) (AID 2282971). The following applies: HepG2 Attagene TRANS reporter, ERRa transactivation. The essentials: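 HepG2 cells transiently transfected with GAL4-UAS reporter units and chimeric NR-Gal4 constructs; after 24 hour compound incubation, reporter mRNA quantified by RT-PCR, fluorescent labelling and capillary electrophoresis, gain of signal versus DMSO.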

The target in test [13] is Estrogen-related receptor gamma (Homo sapiens) (UniProt P62508). In words: ATG_ERRg_TRANS: Attagene TRANS-FACTORIAL HepG2 Assay for human Estrogen-Related Receptor gamma (ERRg) (AID 2282977).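 Note: hits increase reporter signal over DMSO so potencies reflect activators.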 The following applies: HepG2 Attagene TRANS reporter, ERRg transactivation. In short, it runs like this:
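Exogenous NR-Gal4 chimera activity measured as reporter transcript induction after 24 h in transiently transfected HepG2 cells. RNA reverse-transcribed, PCR-amplified, 6-FAM-labelled and resolved by capillary electrophoresis; increase over DMSO baseline.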

The nature of test [14]: ATG_M_06_TRANS: Attagene TRANS-FACTORIAL HepG2 Assay for M06 Transcription Factor (Internal Marker) (AID 2282983). The following applies: HepG2 Attagene TRANS M06 internal marker reporter. In short, it runs like this: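 mRNA levels of a reporter transcript, quantified as FAM fluorescence on capillary electrophoresis, served as readout. HepG2 cells expressing exogenous GAL4-chimera reporter constructs were exposed for 24 h. Gain of signal over DMSO was evaluated.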

For test [15], the target named is Nuclear receptor subfamily 4 group A member 2 (Homo sapiens) (UniProt P43354). Description: ATG_NURR1_TRANS: Attagene TRANS-FACTORIAL HepG2 Assay for human Nuclear Receptor Related Protein 1 (NURR1) (AID 2282985). The following applies: HepG2 Attagene TRANS reporter, mRNA readout. The essentials: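 Endpoint: reporter mRNA increase relative to DMSO. HepG2 cells transfected with reporter units, treated 24 h; RNA processed by RT-PCR, labelling, HpaI digestion and capillary electrophoresis.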

In test [16] the target is Transcriptional activator Myb (Homo sapiens) (UniProt P10242). In words: ATG_Myb_CIS: Attagene CIS-FACTORIAL HepG2 Assay for human Myeloblastosis (Myb) Proto-Oncogene Transcription Factor (AID 2282986; active = hit-call score of the fitted dose curve at least 0.9, where 1 is the maximum; inactive = score below 0.9). The conditions noted are these: HepG2 Attagene CIS-FACTORIAL Myb reporter transcription; actives raise or lower the signal. In short, it runs like this: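 Steps: transfect HepG2 with cis-regulated reporter units; dose with chemical for 24 h; isolate RNA, reverse-transcribe, PCR-amplify and FAM-label reporter sequences; digest with HpaI; resolve by capillary electrophoresis. Activity fitted in both directions relative to DMSO.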

Test [17] concerns the target Oxysterols receptor LXR-alpha (Homo sapiens) (UniProt Q13133). Description: ATG_LXRa_TRANS: Attagene TRANS-FACTORIAL HepG2 Assay for human Liver X Receptor alpha (LXRa) (AID 2282980). The conditions noted are these: HepG2 Attagene TRANS reporter, LXRa transactivation. In short, it runs like this:
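HepG2 cells transiently transfected with GAL4-UAS reporter units for chimeric NR-Gal4 proteins, exposed to chemicals for 24 h. Reporter mRNA quantified by RT-PCR and capillary electrophoresis; gain of signal fitted relative to DMSO.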

Test [18] has as its target Oxysterols receptor LXR-beta (Homo sapiens) (UniProt P55055). Description: ATG_LXRb_TRANS: Attagene TRANS-FACTORIAL HepG2 Assay for human Liver X Receptor beta (LXRb) (AID 2282981). The following applies: HepG2 Attagene TRANS GAL4-LXRb reporter, mRNA. In short, it runs like this: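 Multiplexed reporter assay, HepG2, 24 h dosing. Fluorescence of labelled RT-PCR products after capillary electrophoresis gives transcript level; positive fitting direction relative to DMSO.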

A short description of test [19]: ATG_M_32_TRANS: Attagene TRANS-FACTORIAL HepG2 Assay for M32 Transcription Factor (Internal Marker) (AID 2282984). The following applies: HepG2 Attagene TRANS M32 internal marker reporter. In short, it runs like this:
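Internal-marker readout from a multiplexed transcription reporter panel. HepG2 cells were transfected with GAL4-UAS reporter units, treated 24 hours, and reporter transcript levels determined by fluorescence after RT-PCR and capillary separation.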

Chain of Estrogen receptor (Homo sapiens) (P03372 whole entry, looked up, the tested form may be a part): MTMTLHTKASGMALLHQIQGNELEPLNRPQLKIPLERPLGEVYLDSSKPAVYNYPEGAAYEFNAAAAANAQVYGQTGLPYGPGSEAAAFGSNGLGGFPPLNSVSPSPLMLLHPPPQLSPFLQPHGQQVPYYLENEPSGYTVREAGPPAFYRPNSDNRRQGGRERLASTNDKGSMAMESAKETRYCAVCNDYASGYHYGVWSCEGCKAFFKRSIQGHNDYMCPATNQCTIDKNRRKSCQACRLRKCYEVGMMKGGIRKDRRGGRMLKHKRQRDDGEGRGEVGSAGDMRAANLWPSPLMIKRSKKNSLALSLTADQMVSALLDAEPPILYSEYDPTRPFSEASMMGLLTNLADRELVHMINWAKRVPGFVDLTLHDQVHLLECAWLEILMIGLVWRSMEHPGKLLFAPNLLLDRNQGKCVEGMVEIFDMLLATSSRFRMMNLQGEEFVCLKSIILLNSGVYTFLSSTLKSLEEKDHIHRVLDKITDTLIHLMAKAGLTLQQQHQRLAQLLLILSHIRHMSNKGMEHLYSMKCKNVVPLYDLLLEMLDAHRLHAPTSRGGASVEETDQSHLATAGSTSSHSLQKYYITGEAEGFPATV
Chain of Bile acid receptor (Homo sapiens) (Q96RI1 whole entry, looked up, the tested form may be a part): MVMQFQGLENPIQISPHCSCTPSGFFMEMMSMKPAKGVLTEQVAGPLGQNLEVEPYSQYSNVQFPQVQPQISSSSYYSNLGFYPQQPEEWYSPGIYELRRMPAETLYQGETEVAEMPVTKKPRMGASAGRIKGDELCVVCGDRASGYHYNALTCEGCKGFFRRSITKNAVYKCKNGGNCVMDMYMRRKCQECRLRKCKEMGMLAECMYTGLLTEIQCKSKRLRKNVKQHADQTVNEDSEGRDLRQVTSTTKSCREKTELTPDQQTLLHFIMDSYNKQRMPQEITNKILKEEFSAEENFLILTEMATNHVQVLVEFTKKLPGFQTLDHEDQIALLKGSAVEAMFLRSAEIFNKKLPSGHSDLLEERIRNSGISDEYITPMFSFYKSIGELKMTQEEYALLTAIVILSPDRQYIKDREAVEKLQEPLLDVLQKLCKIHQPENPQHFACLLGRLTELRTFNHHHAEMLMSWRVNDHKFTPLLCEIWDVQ
Chain of Hepatocyte nuclear factor 4-alpha (Homo sapiens) (P41235 whole entry, looked up, the tested form may be a part): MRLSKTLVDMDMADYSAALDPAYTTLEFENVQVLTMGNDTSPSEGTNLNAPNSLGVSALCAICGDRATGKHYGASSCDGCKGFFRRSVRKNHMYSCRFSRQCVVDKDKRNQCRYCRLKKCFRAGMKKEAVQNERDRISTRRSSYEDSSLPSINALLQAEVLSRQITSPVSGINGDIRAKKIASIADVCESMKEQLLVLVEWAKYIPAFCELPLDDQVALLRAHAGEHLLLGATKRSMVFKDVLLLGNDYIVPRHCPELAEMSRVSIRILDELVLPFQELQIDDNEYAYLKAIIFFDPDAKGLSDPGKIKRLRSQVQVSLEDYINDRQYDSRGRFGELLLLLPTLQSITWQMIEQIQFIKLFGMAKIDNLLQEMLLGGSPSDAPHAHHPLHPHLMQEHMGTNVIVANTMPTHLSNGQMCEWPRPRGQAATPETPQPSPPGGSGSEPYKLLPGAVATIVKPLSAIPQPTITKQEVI
Chain of Nuclear receptor subfamily 1 group I member 3 (Homo sapiens) (Q14994 whole entry, looked up, the tested form may be a part): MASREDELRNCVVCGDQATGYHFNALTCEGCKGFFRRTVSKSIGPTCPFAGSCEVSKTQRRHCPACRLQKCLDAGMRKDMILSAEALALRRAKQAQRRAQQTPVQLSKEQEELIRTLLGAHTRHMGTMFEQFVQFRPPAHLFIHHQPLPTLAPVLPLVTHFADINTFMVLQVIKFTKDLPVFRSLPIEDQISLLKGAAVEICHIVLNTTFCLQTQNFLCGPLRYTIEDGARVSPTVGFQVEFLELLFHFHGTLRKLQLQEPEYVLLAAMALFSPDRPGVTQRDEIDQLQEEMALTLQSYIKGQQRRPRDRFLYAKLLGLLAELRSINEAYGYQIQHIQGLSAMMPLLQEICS
Chain of Transcriptional activator Myb (Homo sapiens) (P10242 whole entry, looked up): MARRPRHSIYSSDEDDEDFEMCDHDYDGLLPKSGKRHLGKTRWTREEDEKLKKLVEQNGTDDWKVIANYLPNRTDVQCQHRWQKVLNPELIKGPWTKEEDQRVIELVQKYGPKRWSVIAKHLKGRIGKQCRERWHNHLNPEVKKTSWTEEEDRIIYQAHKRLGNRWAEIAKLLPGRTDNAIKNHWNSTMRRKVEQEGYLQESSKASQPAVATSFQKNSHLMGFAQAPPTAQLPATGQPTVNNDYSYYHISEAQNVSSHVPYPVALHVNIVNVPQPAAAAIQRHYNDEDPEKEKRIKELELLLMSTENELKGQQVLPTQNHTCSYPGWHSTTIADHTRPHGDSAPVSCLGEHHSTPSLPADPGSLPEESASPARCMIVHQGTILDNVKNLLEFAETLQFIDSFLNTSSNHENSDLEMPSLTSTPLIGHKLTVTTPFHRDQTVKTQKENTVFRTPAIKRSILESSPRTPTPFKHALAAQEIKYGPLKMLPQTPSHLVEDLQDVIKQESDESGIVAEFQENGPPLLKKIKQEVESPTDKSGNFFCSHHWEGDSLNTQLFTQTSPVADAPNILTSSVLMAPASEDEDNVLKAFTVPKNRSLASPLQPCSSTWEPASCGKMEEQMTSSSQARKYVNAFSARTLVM
Chain of X-box-binding protein 1 (Homo sapiens) (P17861 whole entry, looked up): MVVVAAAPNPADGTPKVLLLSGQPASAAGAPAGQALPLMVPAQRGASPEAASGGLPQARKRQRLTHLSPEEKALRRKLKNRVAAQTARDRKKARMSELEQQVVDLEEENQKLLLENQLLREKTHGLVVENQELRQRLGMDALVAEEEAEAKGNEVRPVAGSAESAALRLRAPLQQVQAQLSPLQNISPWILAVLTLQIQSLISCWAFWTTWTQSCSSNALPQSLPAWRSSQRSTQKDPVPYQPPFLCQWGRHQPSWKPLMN
Chain of Nuclear receptor subfamily 4 group A member 2 (Homo sapiens) (P43354 whole entry, looked up): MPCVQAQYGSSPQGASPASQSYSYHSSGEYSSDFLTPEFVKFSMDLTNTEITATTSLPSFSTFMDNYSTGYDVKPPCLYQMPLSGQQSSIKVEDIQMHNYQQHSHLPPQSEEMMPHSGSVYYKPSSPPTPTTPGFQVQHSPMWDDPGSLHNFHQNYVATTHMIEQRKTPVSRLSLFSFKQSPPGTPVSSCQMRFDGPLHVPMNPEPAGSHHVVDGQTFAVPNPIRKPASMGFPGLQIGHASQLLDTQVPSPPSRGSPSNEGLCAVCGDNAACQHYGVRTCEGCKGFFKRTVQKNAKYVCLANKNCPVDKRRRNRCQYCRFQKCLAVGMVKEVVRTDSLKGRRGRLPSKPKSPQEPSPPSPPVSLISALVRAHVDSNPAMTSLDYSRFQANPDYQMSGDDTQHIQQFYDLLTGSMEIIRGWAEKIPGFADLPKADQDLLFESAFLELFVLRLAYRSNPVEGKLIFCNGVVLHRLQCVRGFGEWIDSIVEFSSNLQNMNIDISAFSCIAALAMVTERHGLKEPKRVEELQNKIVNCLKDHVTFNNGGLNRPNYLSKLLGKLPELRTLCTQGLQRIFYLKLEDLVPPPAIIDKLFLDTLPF
Chain of Oxysterols receptor LXR-alpha (Homo sapiens) (Q13133 whole entry, looked up, the tested form may be a part): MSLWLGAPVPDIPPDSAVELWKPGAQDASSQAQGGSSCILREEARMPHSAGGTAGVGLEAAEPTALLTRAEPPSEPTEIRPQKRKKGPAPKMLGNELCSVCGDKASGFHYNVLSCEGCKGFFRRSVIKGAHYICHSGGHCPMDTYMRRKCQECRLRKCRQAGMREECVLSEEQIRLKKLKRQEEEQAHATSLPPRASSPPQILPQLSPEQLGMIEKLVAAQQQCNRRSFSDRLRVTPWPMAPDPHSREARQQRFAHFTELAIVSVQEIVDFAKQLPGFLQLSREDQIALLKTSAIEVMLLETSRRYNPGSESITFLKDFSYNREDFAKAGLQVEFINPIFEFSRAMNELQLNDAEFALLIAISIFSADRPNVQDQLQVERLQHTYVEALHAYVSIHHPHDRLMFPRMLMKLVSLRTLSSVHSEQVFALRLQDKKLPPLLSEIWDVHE
Chain of Steroid hormone receptor ERR1 (Homo sapiens) (P11474 whole entry, looked up, the tested form may be a part): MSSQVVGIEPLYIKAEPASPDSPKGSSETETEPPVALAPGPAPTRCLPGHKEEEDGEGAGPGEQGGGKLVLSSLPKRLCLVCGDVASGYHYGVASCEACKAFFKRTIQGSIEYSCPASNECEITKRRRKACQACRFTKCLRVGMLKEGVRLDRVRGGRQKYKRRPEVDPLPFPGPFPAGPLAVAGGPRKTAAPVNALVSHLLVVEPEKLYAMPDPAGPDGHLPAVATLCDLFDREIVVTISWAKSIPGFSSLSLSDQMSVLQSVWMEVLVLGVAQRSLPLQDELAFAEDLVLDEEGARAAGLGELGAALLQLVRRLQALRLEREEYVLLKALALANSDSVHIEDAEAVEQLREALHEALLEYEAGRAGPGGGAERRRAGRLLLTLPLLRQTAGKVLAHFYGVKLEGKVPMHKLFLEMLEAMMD
Chain of Estrogen-related receptor gamma (Homo sapiens) (P62508 whole entry, looked up, the tested form may be a part): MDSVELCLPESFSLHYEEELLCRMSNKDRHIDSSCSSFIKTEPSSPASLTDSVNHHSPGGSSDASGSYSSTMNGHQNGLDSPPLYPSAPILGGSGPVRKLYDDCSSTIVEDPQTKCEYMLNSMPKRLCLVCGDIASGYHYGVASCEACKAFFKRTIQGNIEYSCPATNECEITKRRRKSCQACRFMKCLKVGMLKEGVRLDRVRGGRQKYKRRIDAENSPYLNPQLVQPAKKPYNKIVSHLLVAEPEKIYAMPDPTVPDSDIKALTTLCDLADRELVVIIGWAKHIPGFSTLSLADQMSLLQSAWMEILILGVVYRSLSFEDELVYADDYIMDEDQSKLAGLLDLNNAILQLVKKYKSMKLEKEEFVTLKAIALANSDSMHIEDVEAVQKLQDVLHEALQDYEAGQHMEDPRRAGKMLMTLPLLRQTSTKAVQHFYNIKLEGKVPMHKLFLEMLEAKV

For the molecule `CO[Si](OC)(c1ccccc1)c1ccccc1`, the molecule was classed as inactive in test [1], in test [2], in [3], in test [4], in [5] and in test [6]. In addition, the outcome in [7], in test [8], in [9], in test [10] and in test [11] was inactive.
On to `O=C(Cl)C(F)(F)C(F)(F)C(F)(F)C(F)(F)C(F)(F)C(F)(F)C(F)(F)C(F)(F)F`, for which the concentration at half-maximal activity (AC50) in test [1] is 33.4 µM (active); in [4], 52.2 µM (active); in test [6], 25.5 µM (active); in test [7], 41.9 µM (active); in test [15], 24.9 µM (active). Moreover, the outcome in test [2], in test [3], in test [5], in test [12], in test [13] and in test [10] was inactive. Also, the result in test [11], in [14] and in test [16] was inactive.
For the molecule `Nc1ccc(Oc2cccc(Oc3ccc(N)cc3)c2)cc1`, the concentration at half-maximal activity (AC50) in test [1] was 27.4 µM (active); in [6] it was 2.58 µM (active); in test [7] it was 42 µM (active); in test [11] it was 160 µM (active). Further, the outcome in test [2], in [3], in test [4], in [5], in [12] and in [14] was inactive.
In the case of `O=C(O)C(F)(F)C(F)(F)C(F)F`, the molecule was classed as inactive in [1], in test [2], in [3], in test [4], in test [5] and in test [6]. In addition, the molecule was called inactive in test [7], in test [8], in test [9], in test [13], in [10] and in [17]. Also, the molecule was classed as inactive in [18], in test [11], in test [14], in [19], in [15] and in [16].
